# Hits are enriched below; roughly 6.2% of the tested compounds scored in any of these assays.
# KB-V1 cytotox – qHTS assay for MDR1-selective chemotherapeutics: Primary screen using the drug-selected MDR subline cells KB-V1; 400,000 tested, 3.4% active; KB-V1 MDR cells viability, CellTiter-Glo, 72 h; Potency, µM (titrated, usually from 46.1 µM), hits mostly cytotoxic; AID 1347076, 2019; further: on the % scale 0 is the no-effect control and ±100 the full control effect; nearly all actives have a fitted effect of over 60% in size
#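 Drug-selected KB-V1 cells, grown in DMEM lacking phenol red with 10% FBS, receive compound titrations; after three days at 37 degrees C, surviving cell ATP is quantified by CellTiter-Glo luminescence and responses normalized and curve-fitted.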
# HT1080 IDH1KD tx – qHTS for induction of synthetic lethality in tumor cells producing 2HG: qHTS for the HT-1080-IDH1KD cell line | HT-1080 IDH1 knockdown viability, ATP luminescence, 48 h | Potency, µM (series often up to 46.1 µM), for inactives: at the top dose activity, negative = toxicity, hits mostly cytotoxic | 360,000 tested, 2% active | AID 686971, 2013;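 further: 0% = DMSO wells and -100% = cell-free medium wells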
#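 % activity derives from luminescence (CellTiter-Glo), normalised to DMSO and no-cell wells. HT-1080-IDH1KD cells, 750/well, had 48 h compound exposure at 37 °C.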
# HT1080NT lethal – qHTS for induction of synthetic lethality in tumor cells producing 2HG: qHTS for the HT-1080-NT fibrosarcoma cell line; HT-1080-NT fibrosarcoma viability, CellTiter-Glo ATP luminescence, 48 h; 360,000 tested, 1.6% active; Potency, µM (titrated, usually from 46.1 µM), for inactives: top-dose activity, negative = less viability, most hits filed as cytotoxic;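 further: NT is the 2HG producing partner of a matched IDH1 knockdown line; 0% = DMSO-treated cells and -100% = media-only wells without cells; nearly all actives have a fitted effect of over 55% in size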
#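 Luminescent CellTiter-Glo readout after 48 hours of compound exposure at 37 degrees C defined viability of HT-1080-NT cells. Activity was normalized to DMSO wells and cell-free media wells; concentration-response curves were fitted and assigned curve classes.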
# ATXN2 expr inh – Primary qHTS for Inhibitors of ATXN expression; 360,000 tested, 0.72% active; Potency, µM (top dose mostly 57 µM), inactives show top-dose activity change, negative = inhibition, usual class: inhibitors; AID 1745845, 2022; HEK-293 ATXN2-luciferase reporter, luminescence, 24 h; further: on the % scale 0 is the no-effect control and ±100 the full control effect; nearly all actives have a fitted effect of over 55% in size
#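 ATXN2-luciferase reporter cells (luciferase flanked by upstream and downstream ATXN2 gene portions) were treated 24 h at 37 °C with compounds at up to 57 uM. SteadyGlo luminescence gave expression; GF-AFC fluorescence gave viability.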
# KB-3-1 cytotox – qHTS assay for MDR1-selective chemotherapeutics: Primary screen using the parental adenocarcinoma cell KB-3-1; AID 1347075, 2019; 400,000 tested, 1.4% active; KB-3-1 viability, CellTiter-Glo ATP luminescence, 72 h; Potency, µM (doses to about 46.1 µM), actives largely listed as cytotoxic; further: on the % scale 0 is the no-effect control and ±100 the full control effect; nearly all actives have a fitted effect of over 60% in size
#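 Using CellTiter-Glo luminescence, growth of non-resistant KB-3-1 adenocarcinoma cells is assessed 72 h after pin-tool compound addition at 37 °C. Normalized responses across the concentration series yield fitted curves.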
# S2 tox – Viability Counterscreen for Primary qHTS for Inhibitors of ATXN expression | Potency, µM (top dose mostly 56.7 µM), most hits filed as cytotoxic | 400,000 tested, 0.49% active | S2 cells (HEK-293 line with an ATXN2-luciferase reporter) viability, CellTiter-Fluor protease fluorescence, 24 h | AID 651635, 2014; further: nearly all actives have a fitted effect of over 40% in size
# * hit, by the source's call; i = inactive; ? = inconclusive; / = no result given; ! = repeats disagree. The call rests on the fitted dose curve; in most records, active means well fitted curve in the direction sought with a large enough effect; inconclusive means small, poorly fitted or top-dose-only effect, or another doubt; inactive means no such curve, though single readings can be large; an effect the other way counts as inactive or inconclusive. Potency means the concentration at half of the fitted maximal effect.
SMILES,KB-V1 cytotox,HT1080 IDH1KD tx,HT1080NT lethal,ATXN2 expr inh,KB-3-1 cytotox,S2 tox
Cc1ccc(CN2CCCCC2C(=O)Nc2ccc(Oc3cccnc3)cc2)o1 (centres undefined),8.2µM*,-20.6%,?,-19.4%,5.17µM*,?
C[C@@H](CSc1ccc(Br)cc1)CN1CC[C@H](NC(=O)OCc2ccccc2)CCC1=O,14.6µM*!,-27.9%,-18.6%,-38.9%,?,?
O=C1CCCC2=C1C(c1ccc(OS(=O)(=O)c3ccc(Cl)cc3)cc1)C1=C(CCCC1=O)O2,4.61µM*,12.3%,6.4%,?,?,i
O=C(Nc1ccc(Oc2cccnc2)cc1)C1CCN(Cc2ccc(F)cc2)CC1,/,-12.7%,-6.0%,-20.0%,/,i
O=c1c(-c2ccc(O)cc2)coc2cc(OC3O[C@H](CO)[C@H](O)[C@H](O)[C@H]3O)cc(O)c12 (some centres undefined),/,/,/,289.8%,/,/
CCOc1ccc(NC(=O)CN2C(C(=O)OC)=C(c3ccccc3)c3cc(Cl)ccc3S2(=O)=O)cc1,i,/,/,14.7%,i,i
CC1(C)Cc2ccccc2-c2nnc(SCC(=O)Nc3nc4ccccc4s3)n21,3.26µM*,5.5%,1.1%,-5.3%,?,i
O=C(NCCc1c[nH]c2ccccc12)C(=O)NCC1OCCCN1S(=O)(=O)c1ccc(F)cc1 (centres undefined),?,-8.1%,-12.8%,-5.3%,i,i
Cc1cccc(NC(=O)CN(C)S(=O)(=O)c2ccc(Cl)cc2)n1,16.4µM*,-16.2%,1.1%,-12.7%,i,i
CC(C)Oc1ccc(-c2nc(-c3cccnc3)no2)cc1,i,/,/,/,i,/
COc1cccc(NC(=O)Cn2c(=O)n(CCCC(=O)NCc3ccc4c(c3)OCO4)c(=O)c3ccccc32)c1,?,/,/,3.5%,i,i
CN(C(=O)CSc1ncnc2sccc12)C1CCCCC1,5.17µM*,12.2%,12.7%,57.9%,i,i
Cc1cc(C)cc(-n2ccnc2SCC(=O)Nc2ccccc2F)c1,i,/,/,23.9%,i,i
Nc1ncnc2c1ncn2[C@@H]1O[C@H](CO)C[C@H]1O,i,-26.5%,-35.9%,0.4%,i,i
CCCCCCN1C[C@@H](n2cc(COC(=O)c3ccccc3)nn2)[C@H](O)C[C@@H]1c1ccc(Cl)cc1,i,6.3%,8.8%,?,i,31.6µM*
COc1ccc(C2=CC(c3ccc(N(C)C)cc3)n3nnnc3N2)cc1 (centres undefined),i,/,/,6.4%,i,/
Cc1cc(C(=O)COC(=O)c2ccc[nH]c2=O)c(C)n1-c1ccccc1,18.4µM*,-0.8%,-0.2%,-32.5%,i,i
Cc1[nH]n(-c2ccccc2)c(=O)c1/C=N/n1c(C)nc2ccccc2c1=O,?,-8.2%,-5.4%,-12.6%,i,i
CC(C)C1C(=O)Nc2ccc(S(=O)(=O)NCCc3ccc(Cl)cc3)cc21 (centres undefined),i,/,/,?,i,i
COc1cc2c(cc1OC)C(COc1cc(C)cc(C)c1)N(C(=O)C(C)(C)C)CC2 (centres undefined),i,/,/,-27.4%,i,i
COc1ccc(-c2nnn(CC(=O)N(C3CCCCC3)C(C)C(=O)NC3CCCC3)n2)cc1OC (centres undefined),2.59µM*,0.5%,6.6%,-13.9%,i,?
COc1ccc(CNC(=O)Nc2nc(C(N)Cc3ccc(C(F)(F)F)cc3)cs2)cc1 (centres undefined),?,?,?,?,?,i
COc1cc(/C=C/C(=O)c2ccc([N+](=O)[O-])o2)ccc1O,i,?,18.4µM*,?,i,3.55µM*

# High-throughput results from PubChem BioAssay.
